Assay [1] has as its system Schistosoma mansoni schistosomula (LE). The assay can be described thus: XTT viability relative to DMSO control; higher = more viable (less active). Conditions: 72 h; 10 µM. As for the experimental part:
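XTT/PMS was then added for a further 24 h (72 h total) and A450 was read. % viability = (sample - heat-killed control)/(DMSO control - heat-killed control) x 100, from duplicate wells in two independent experiments.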

In assay [2] the test system is Schistosoma mansoni schistosomula (NMRI). The assay can be described thus: phenotypic severity score (0-4); higher = more antischistosomal effect, active = 2 or more. To be noted: 10 µM.
Assay [3] relates to Schistosoma mansoni schistosomula (Liberian). The assay is described as follows: drug effect (1 - score/DMSO control score) (fraction); higher = more antischistosomal effect, active = 0.5 or more; extreme values may be limits of the assay. Conditions: 10 µM. A digest of the protocol:
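Liberian-strain Schistosoma mansoni schistosomula, mechanically transformed from cercariae and pre-incubated at least 12 h, were exposed in duplicate (50 per well, flat-bottom 96-well plates) to 10 µM compound in Medium 199 with 5% FCS at 37 °C, 5% CO2, with 0.1% DMSO control wells. Wells were scored visually (10×) at 24, 48 and 72 h on a quarter-point scale from 3 (normal) to 0 (dead). Drug effect was derived from the mean test-well score relative to the mean DMSO-control score. Negative values were set to zero, and plates were valid only if control wells averaged at least 2.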
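Wherever phenotypic severity score (0-4) is given: visual microscopic scoring of shape, motility and density changes versus 0.5% DMSO solvent controls, one point per descriptor, degeneracy or death scored 4, mean of duplicate wells.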

As to `CC(C)(C)c1cc(C(=O)N2CCN(c3nccnc3C#N)CC2)n(Cc2ccccc2)n1`, the XTT viability in assay [1] was found to be 120%. In addition, the phenotypic severity score in assay [2] (24 h) was 0 (inactive); in assay [2] (48 h) it was 0 (inactive); in assay [2] (72 h), 1 (inactive). Further, the drug effect is < 0 (inactive) in assay [3] (24 h), 0.027 (inactive) in assay [3] (48 h) and 0.0303 (inactive) in assay [3] (72 h).
Take `CC(C)c1ncc(-c2ccncc2)c([C@H]2CC[C@H](CNC(=O)c3cccnc3)CC2)n1`: the XTT viability in assay [1] came to 94%. Moreover, the phenotypic severity score in assay [2] (24 h), in assay [2] (48 h) and in assay [2] (72 h) was 0 (inactive) in each case. For the same compound, the values for the drug effect in assay [3] (24 h), in assay [3] (48 h) and in assay [3] (72 h) were 0.05 (inactive), 0.0811 (inactive) and 0.111 (inactive), respectively.
Take `CCC(Sc1nc2ccccc2o1)C(=O)Nc1nccs1` (stereo unspecified): the XTT viability in assay [1] is 7.06%. The phenotypic severity score in assay [2] (24 h) is 2 (active); in assay [2] (48 h) it was 4 (active); in assay [2] (72 h), 4 (active). Also, the drug effect in assay [3] (24 h) is 0.182 (inactive); in assay [3] (48 h), 1 (active); in assay [3] (72 h), 1 (active).
As to `O=C(NC1CC1)c1ccc(CSCc2ccccc2Cl)o1`, the XTT viability in assay [1] was 114%. In addition, the phenotypic severity score in assay [2] (24 h) is 1 (inactive); in assay [2] (48 h) it was 0 (inactive); in assay [2] (72 h), 1 (inactive). For the same compound, the figures for the drug effect in assay [3] (24 h), in assay [3] (48 h) and in assay [3] (72 h) were 0.405 (inactive), 0.444 (inactive) and 0.562 (active), respectively.
Consider `Cc1cc(C)nc(-n2nc(C)cc2Nc2ccccc2)n1`, for which the XTT viability in assay [1] worked out at 55.6%. Also, the phenotypic severity score in assay [2] (24 h) was 2 (active); in assay [2] (48 h), 1 (inactive); in assay [2] (72 h), 4 (active). Moreover, the drug effect in assay [3] (24 h) was 0.0526 (inactive); in assay [3] (48 h), 0.278 (inactive); in assay [3] (72 h) it was 0.25 (inactive).
With `N=C(N)Nc1ccc(-c2ccc(-c3ccc(NC(=N)N)cc3Cl)o2)c(Cl)c1`, the XTT viability in assay [1] worked out at 61.7%. Also, the phenotypic severity score in assay [2] (24 h), in assay [2] (48 h) and in assay [2] (72 h) was 0 (inactive) each time. Also, the values for the drug effect in assay [3] (24 h), in assay [3] (48 h) and in assay [3] (72 h) were 0.0526 (inactive), 0.111 (inactive) and 0.125 (inactive), respectively.
For the compound `CCCCOC(=O)Nc1cc2nc(C3CCCCC3)[nH]c2cc1N1CCCC1`, the XTT viability in assay [1] was found to be 132%. In addition, the phenotypic severity score was 3 (active) in assay [2] (24 h), 4 (active) in assay [2] (48 h) and 4 (active) in assay [2] (72 h). Moreover, the values for the drug effect in assay [3] (24 h), in assay [3] (48 h) and in assay [3] (72 h) were 0.15 (inactive), 0.389 (inactive) and 0.562 (active), respectively.
On to `CC(c1cc(Cl)cc(Cl)c1)N(C)c1ncc2c(N)nc(N)nc2n1` (stereo unspecified), for which the XTT viability in assay [1] turned out to be 42.2%. Also, the phenotypic severity score in assay [2] (24 h), in assay [2] (48 h) and in assay [2] (72 h) was 0 (inactive) throughout. The drug effect in assay [3] (24 h) was < 0 (inactive); in assay [3] (48 h), < 0 (inactive); in assay [3] (72 h), 0.167 (inactive).
`COc1cc(Br)cc2cc(C(=O)Nc3cccc(C(F)(F)F)c3)c(=O)oc12`: in assay [1], the XTT viability turned out to be 90.6%. The phenotypic severity score in assay [2] (24 h), in assay [2] (48 h) and in assay [2] (72 h) was 0 (inactive) each time. Further, the drug effect in assay [3] (24 h) is 0.1 (inactive); in assay [3] (48 h) it was 0.0556 (inactive); in assay [3] (72 h), 0.0556 (inactive).
Turning to `CS(=O)(=O)c1ccc(C(=O)N(CC2CCCO2)c2nc3ccccc3s2)cc1[N+](=O)[O-]` (stereo unspecified), the XTT viability in assay [1] was -7.96%. Moreover, the phenotypic severity score in assay [2] (24 h), in assay [2] (48 h) and in assay [2] (72 h) was 4 (active) in each case. Besides, the drug effect in assay [3] (24 h), in assay [3] (48 h) and in assay [3] (72 h) was 1 (active) in each case.
Consider `Cc1ccc(NC(=O)c2cc(S(=O)(=O)NC(C)(C)C)ccc2C)nc1`, for which the XTT viability in assay [1] was determined as 90.2%. For the same compound, the phenotypic severity score in assay [2] (24 h), in assay [2] (48 h) and in assay [2] (72 h) was 0 (inactive) throughout. The results for the drug effect in assay [3] (24 h), in assay [3] (48 h) and in assay [3] (72 h) were 0.2 (inactive), 0.222 (inactive) and 0.375 (inactive), respectively.
As for `Nc1nccc2ccc(-c3ccc4nccn4c3)cc12`, the XTT viability in assay [1] worked out at 41.1%. The phenotypic severity score in assay [2] (24 h), in assay [2] (48 h) and in assay [2] (72 h) was 4 (active) throughout. For the same compound, the drug effect is 0.568 (active) in assay [3] (24 h), 0.778 (active) in assay [3] (48 h) and 0.75 (active) in assay [3] (72 h).
For `COc1ccc(CN2CCOc3ccc(C(C)(O)CN(C)C)cc3C2)cc1C` (stereo unspecified), in assay [1], the XTT viability came to 120%. Moreover, the phenotypic severity score in assay [2] (24 h) is 0 (inactive); in assay [2] (48 h) it was 0 (inactive); in assay [2] (72 h), 1 (inactive). Moreover, the drug effect in assay [3] (24 h) was 0.1 (inactive); in assay [3] (48 h), 0.0556 (inactive); in assay [3] (72 h) it was < 0 (inactive).
As for `Cc1cc2nc(NC(=O)C(C)(C)C)nc(Cl)c2n1Cc1ccc(Cl)cc1`, in assay [1], the XTT viability was found to be 109%. Moreover, the phenotypic severity score in assay [2] (24 h), in assay [2] (48 h) and in assay [2] (72 h) was 0 (inactive) each time. Further, the results for the drug effect in assay [3] (24 h), in assay [3] (48 h) and in assay [3] (72 h) were 0.136 (inactive), 0.4 (inactive) and 0.345 (inactive), respectively.
As to `CNC(=O)C1Cc2c([nH]c3cc(Cl)ccc23)C2(CCN(CCc3ccccc3)CC2)N1` (stereo unspecified), the phenotypic severity score in assay [2] (24 h), in assay [2] (48 h) and in assay [2] (72 h) was 0 (inactive) each time. Besides, the drug effect in assay [3] (24 h) is 0.1 (inactive); in assay [3] (48 h) it was 0.514 (active); in assay [3] (72 h), 0.394 (inactive).
For `COc1ccc2nccc(NC(=O)C3CCN(CCc4ccc(Cl)cc4)CC3)c2n1`, the XTT viability in assay [1] stood at 77.2%. Also, the phenotypic severity score in assay [2] (24 h), in assay [2] (48 h) and in assay [2] (72 h) was 0 (inactive) each time. Moreover, the drug effect was 0.05 (inactive) in assay [3] (24 h), 0.0556 (inactive) in assay [3] (48 h) and 0.111 (inactive) in assay [3] (72 h).
Regarding `c1coc(CNc2nc(N3CCCCC3)nc3ccccc23)c1`, in assay [1], the XTT viability came to 99.5%. For the same compound, the phenotypic severity score in assay [2] (24 h) is 3 (active); in assay [2] (48 h) it was 2 (active); in assay [2] (72 h), 4 (active). In addition, the drug effect in assay [3] (24 h), in assay [3] (48 h) and in assay [3] (72 h) was 1 (active) each time.
`Nc1ccc(C(=O)Nc2ccc(-c3nc4ccccc4o3)cc2)cc1`: the XTT viability in assay [1] was found to be 64.2%. Further, the phenotypic severity score in assay [2] (24 h), in assay [2] (48 h) and in assay [2] (72 h) was 0 (inactive) throughout. The drug effect was 0.0909 (inactive) in assay [3] (24 h), 0.05 (inactive) in assay [3] (48 h) and 0.211 (inactive) in assay [3] (72 h).
Take `O=C1COCc2ccc(Br)cc2N1Cc1ccc(C(F)(F)F)cc1`: the phenotypic severity score in assay [2] (24 h), in assay [2] (48 h) and in assay [2] (72 h) was 0 (inactive) throughout. In addition, the drug effect was 0.297 (inactive) in assay [3] (24 h), 0.389 (inactive) in assay [3] (48 h) and 0.438 (inactive) in assay [3] (72 h).

Values taken from the supplement of paper PMC6805474.
